# Experimental data: PubChem BioAssay (NCI)
# Compounds without any hit were thinned out: in the full panel of roughly 83,000, 20% have a hit.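 Step 1: grow cells in 96-well plates. Step 2: add test compound at a single concentration. Step 3: incubate 48 h. Step 4: record percent growth.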 A number with no mark means an inactive call. Active and inactive are the calls of the source. How the source made its calls: active means growth percent below 10; inactive means the rest.
# Columns and labels:
# Experiment in all cases: NCI-60 one-dose screen, 48 h (100 = growth as untreated, 0 = no growth, -100 = all killed)
# Details in all cases: 10 µM unless noted
# [1] = tested on: SK-MEL-2 melanoma
# [2] = tested on: EKVX NSCLC
# [3] = tested on: SN12C renal
# [4] = tested on: ACHN renal
# [5] = tested on: A498 renal
# [6] = tested on: CCRF-CEM leukemia
# [7] = tested on: MOLT-4 leukemia
# [8] = tested on: UO-31 renal
# [9] = tested on: TK-10 renal
# [10] = tested on: CAKI-1 renal
Compound,growth [1],growth [2],growth [3],growth [4],growth [5],growth [6],growth [7],growth [8],growth [9],growth [10]
COc1cnc2c(c1)C(=O)c1c-2n(CCCn2ccnc2)c(=O)c2cc(F)ccc12,-19.1% (active),11.4%,12.4%,-72.6% (active),-84.4% (active),-0.897% (active),-23.9% (active),,,
O=c1sc2ncnc3ncn1c32,81.9%,,85%,80.3%,101%,54.8%,,52.6%,26.9%,43.1%
Cc1ccc2nc(-c3ccc(N(C)C)c(Br)c3)cn2c1,94.3%,79.5%,94.8%,,118%,,28.6%,,146%,126%
NC(=O)c1cc(Cl)ccc1NC(=O)c1ccccc1-c1ccccc1,-12.2% (active),,51.9%,34.9%,27.5%,7.4% (active),13.3%,30.7%,41.6%,26.4%
COc1ccc(NC(=O)[C@@H]2C[C@H]2c2ccccc2)c(C(N)=O)c1,89.9%,,96%,102%,98.1%,94%,92.4%,87.9%,96%,103%
CCN1CC2=C(Nc3nc(SC)[nH]c(=O)c3C2c2cc(OC)c(OC)c(OC)c2)/C(=C/c2cc(OC)c(OC)c(OC)c2)C1 (stereo not drawn),117%,87.3%,95.9%,87.9%,104%,84.7%,82.5%,,,108%
C/C(=C\CCc1ccsc1)CC/C=C(\C)CCCN1CCSCC1,89.3%,,78.9%,94.7%,23.5%,73.7%,81.2%,59.9%,108%,87.5%
CC(C)N(Cc1ccccc1)c1c(Cl)ssc1=O,93.7%,100%,99.7%,,109%,,121%,,124%,113%
CCSc1nc(Nc2ccc(S(=O)(=O)Nc3ccon3)cc2)c(C#N)c(-c2cccc(Br)c2)n1,119%,87.7%,99.2%,91.3%,93.7%,77.7%,72.6%,,,87.8%
O=C(Nc1ccc(Cl)cc1)Nc1nc2ccc(OC(F)(F)F)cc2o1,131%,,92.5%,89.4%,119%,80.1%,76.4%,87.9%,92.9%,92.7%
NS(=O)(=O)c1ccc(N2CC(c3nc4ccccc4[nH]3)CC2=O)cc1 (stereo not drawn),102%,,97.3%,91.9%,110%,98.3%,96.3%,76.6%,128%,97.3%
CC(C)C[C@H](NC(=O)/C=C/Cn1ccc2ccccc2c1=O)B(O)O,24%,,54.7%,31.7%,-3.46% (active),12.2%,1.78% (active),48.9%,2.1% (active),45.3%
Cc1nn2c(/C=C3/C(=O)Nc4cc(Cl)ccc43)c(-c3ccccc3)nc2s1,0.603% (active),,-1.6% (active),-26.5% (active),80.2%,-14% (active),13.1%,-72.3% (active),-55.3% (active),-50.4% (active)
[N-]=[N+]=NCc1ncc(-c2ccc(C(F)(F)F)cc2)c(NC2CCCCCC2)n1,78.2% [50 µM],,85.2% [50 µM],73.1% [50 µM],82.5% [50 µM],,,50% [50 µM],112% [50 µM],84.3% [50 µM]
CCOC(=O)/C(=C/CC/C(C)=C/CC/C(C)=C/CCc1ccoc1)CC(=O)N1CCCCC1,-19% (active),,47.2%,55.2%,-20.2% (active),22.7%,0.624% (active),25.1%,63.7%,60.7%
CCCCCCCCCCCCC1CCCC(C)C1 (stereo not drawn),94.9%,,106%,95.5%,98.5%,,,87.9%,94.2%,88.2%
COc1ccc(C2CC(c3ccc(Nc4ccnc5cc(Cl)ccc45)cc3)=NN2C(C)=O)cc1 (stereo not drawn),107%,55.7%,76.1%,54.8%,56.1%,47.2%,40.8%,,,73.2%
COc1ccc(-c2nnc3c4[nH]cnc4ncn23)c(OC)c1,29.9%,,55.3%,28.2%,80.4%,12.6%,8.73% (active),23.3%,10.8%,20.9%
CSc1nc2nc3c(c(-c4ccc(C)cc4)c2c(=O)[nH]1)CN(C)C/C3=C\c1ccc(C)cc1,112%,83.5%,102%,94.9%,85.6%,85.2%,87.2%,,,93.7%
O=C1C(=O)c2c(nc3ccc(Cl)cn23)-c2ccccc21,-90.2% (active),-95.6% (active),-100% (active),,-100% (active),-49.6% (active),,,-86.3% (active),-95.4% (active)
COc1cc(-c2nc3sc4c(c3c(=O)[nH]2)CCCCCC4)cc(OC)c1OC,16.4%,,22.1%,44.5%,-12.3% (active),14.3%,14.6%,27.8%,47.6%,19.9%
C/C(=C\CCc1ccoc1)CC/C=C(\C)CCCNc1ccc(F)cc1,106%,,76.2%,97.9%,79.7%,58.7%,59.6%,54.6%,113%,88.7%
CNc1nc(NC2CCCC2)nc(Sc2ccc(OC)cc2)n1,9.28% [100 µM] (active),,28.5% [100 µM],21% [100 µM],10.1% [100 µM],,,12.8% [100 µM],42.1% [100 µM],0.0278% [100 µM] (active)
CCOc1cc(/C=C/C(=O)CC(=O)/C=C/c2ccc(OC(=O)CNc3nc4ccc(OC)cc4s3)c(OCC)c2)ccc1OC(=O)CNc1nc2ccc(OC)cc2s1,59.1%,41.7%,59%,,91.6%,4.63% (active),4.13% (active),,60.5%,75.9%
Cc1ccc(C2=NNC(c3sc(Cl)nc3Cl)C2)cc1 (stereo not drawn),89.3%,,40.8%,112%,97.2%,18%,8.29% (active),78.3%,133%,96.6%
COc1cccc(N2CCN(c3cccc(C)n3)CC2)c1,94%,106%,105%,,93.9%,,101%,,123%,82.4%
CCOC(=O)Nc1cc(-c2ccc(C)c(NS(C)(=O)=O)c2)nn2c(C)nnc12,13.5%,,32%,8.87% (active),-7.14% (active),24.5%,18.9%,-1.22% (active),-3.12% (active),3.16% (active)
COc1ccc(-c2nc3sc4c(c3c(=O)[nH]2)CCCCCC4)cc1,39.7%,,59.4%,65.6%,34.6%,30%,43.4%,62%,60.5%,47.2%
N#Cc1ncc(-c2ccc(C(F)(F)F)cc2)c(NC2CCCCCC2)n1,7.62% (active),,19.6%,-1.84% (active),77.6%,24.8%,66.8%,5.41% (active),58.1%,56.8%
COc1ccc(NC(=O)c2ccc(-c3ccccc3)cc2)c(C(N)=O)c1,99.6%,,96.6%,102%,97%,90%,84.6%,79.6%,118%,103%
